# Assay results published in PubChem BioAssay AID1159580 (chemical genetic matrix, 2015).
# Values joined by “and” are separate entries in the source; they are usually repeats but may differ in a detail not shown here. Identical values can stand only once. Out of some 5,500 compounds screened, about 2,000 (36%) were called active. Inconclusive results (about 18%) are left out. This is one part of the list. Values without a mark were called inactive. No stated cut-off is given here; in the data, active means normalized growth mostly below about 0.91 (no sharp cut-off); inconclusive means no clear call, values can overlap the other calls; inactive means mostly above about 0.92.
# Test: chemical genetic growth profiling, strain panel (AID 1159580);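 further: tested at 20 µM; growth read once vehicle control cultures reached saturation at 30 °C; 1 = growth at the plate median or of vehicle wells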
# Conditions: S. cerevisiae deletion strains, growth OD
smiles,measurement,setting,value
C=C(C)c1cc2cc(C(C)=O)c(O)cc2o1,normalized growth,"locus YAL013W, strain DEP1, stronger effect = lower value",0.948
same,normalized growth,"locus YAL021C, strain ccr4, stronger effect = lower value",0.981
same,normalized growth,"locus YAL026C, strain drs2, stronger effect = lower value",0.985
same,normalized growth,"locus YAL030W, strain snc1, stronger effect = lower value",0.974
same,normalized growth,"locus YBL061C, strain skt5, stronger effect = lower value",0.97
same,normalized growth,"locus YBR009C, strain hhf1, stronger effect = lower value",0.927
same,normalized growth,"locus YBR021W, strain FUR4, stronger effect = lower value",1.11
same,normalized growth,"locus YBR023C, strain chs3, stronger effect = lower value",0.94
same,normalized growth,"locus YBR171W, strain sec66, stronger effect = lower value",0.952
same,normalized growth,"locus YBR229C, strain ROT2, stronger effect = lower value",0.91 (active)
same,normalized growth,"locus YBR231C, strain swc5, stronger effect = lower value",0.961
same,normalized growth,"locus YBR279W, strain paf1, stronger effect = lower value",0.966
same,normalized growth,"locus YCL011C, strain gbp2, stronger effect = lower value",0.943
same,normalized growth,"locus YCL016C, strain dcc1, stronger effect = lower value",0.921
same,normalized growth,"locus YCL029C, strain bik1, stronger effect = lower value",0.961
same,normalized growth,"locus YCL069W, strain vba3, stronger effect = lower value",0.964
same,normalized growth,"locus YCR088W, strain abp1, stronger effect = lower value",0.965
same,normalized growth,"locus YDL005C, strain med2, stronger effect = lower value",0.991
same,normalized growth,"locus YDL035C, strain GPR1, stronger effect = lower value",0.93
same,normalized growth,"locus YDL040C, strain nat1, stronger effect = lower value",0.974
same,normalized growth,"locus YDL074C, strain BRE1, stronger effect = lower value",0.924
same,normalized growth,"locus YDL101C, strain DUN1, stronger effect = lower value",0.959
same,normalized growth,"locus YDL185W, strain tfp1, stronger effect = lower value",0.895 (active)
same,normalized growth,"locus YDL192W, strain arf1, stronger effect = lower value",0.893 (active)
same,normalized growth,"locus YDR001C, strain nth1, stronger effect = lower value",0.972
same,normalized growth,"locus YDR069C, strain doa4, stronger effect = lower value",0.998
same,normalized growth,"locus YDR101C, strain arx1, stronger effect = lower value",0.873 (active)
same,normalized growth,"locus YDR137W, strain rgp1, stronger effect = lower value",0.854
same,normalized growth,"locus YDR150W, strain NUM1, stronger effect = lower value",0.965
same,normalized growth,"locus YDR159W, strain sac3, stronger effect = lower value",0.992
same,normalized growth,"locus YDR162C, strain NBP2, stronger effect = lower value",0.926
same,normalized growth,"locus YDR195W, strain ref2",1.2 [resistant] (active)
same,normalized growth,"locus YDR297W, strain sur2, stronger effect = lower value",0.991
same,normalized growth,"locus YDR318W, strain mcm21, stronger effect = lower value",0.928
same,normalized growth,"locus YDR334W, strain swr1, stronger effect = lower value",0.983
same,normalized growth,"locus YDR335W, strain msn5, stronger effect = lower value",0.965
same,normalized growth,"locus YDR388W, stronger effect = lower value",0.947
same,normalized growth,"locus YDR392W, strain spt3, stronger effect = lower value",0.672 (active)
same,normalized growth,"locus YDR502C, strain sam2, stronger effect = lower value",0.968
same,normalized growth,"locus YEL003W, strain gim4, stronger effect = lower value",0.973
same,normalized growth,"locus YEL037C, strain rad23, stronger effect = lower value",0.979
same,normalized growth,"locus YEL061C, strain CIN8 (second series), stronger effect = lower value",0.958
same,normalized growth,"locus YEL061C, strain CIN8, stronger effect = lower value",0.94
same,normalized growth,"locus YER015W, strain faa2, stronger effect = lower value",0.958
same,normalized growth,"locus YER016W, strain bim1, stronger effect = lower value",0.975
same,normalized growth,"locus YER110C, stronger effect = lower value",0.894 (active)
same,normalized growth,"locus YER111C, strain swi4, stronger effect = lower value",0.97
same,normalized growth,"locus YER155C, strain BEM2 (second series), stronger effect = lower value",0.615 (active)
same,normalized growth,"locus YER155C, strain BEM2, stronger effect = lower value",0.967
same,normalized growth,"locus YER167W, strain BCK2, stronger effect = lower value",0.904
same,normalized growth,"locus YFR010W, strain ubp6, stronger effect = lower value",1
same,normalized growth,"locus YGL078C, strain dbp3, stronger effect = lower value",0.962
same,normalized growth,"locus YGL086W, strain mad1, stronger effect = lower value",0.928 (active)
same,normalized growth,"locus YGL167C, strain pmr1, stronger effect = lower value",0.956
same,normalized growth,"locus YGL173C, strain kem1, stronger effect = lower value",0.971
same,normalized growth,"locus YGL227W, strain vid30, stronger effect = lower value",0.967
same,normalized growth,"locus YGL240W, strain doc1, stronger effect = lower value",0.829 (active)
same,normalized growth,"locus YGL248W, strain PDE1, stronger effect = lower value",0.967
same,normalized growth,"locus YGL253W, strain hxk2, stronger effect = lower value",0.977
same,normalized growth,"locus YGR135W, strain pre9, stronger effect = lower value",0.971
same,normalized growth,"locus YGR252W, strain gcn5, stronger effect = lower value",0.916
same,normalized growth,"locus YHR013C, strain ard1, stronger effect = lower value",0.94
same,normalized growth,"locus YHR027C, strain rpn1, stronger effect = lower value",0.992
same,normalized growth,"locus YHR030C, strain SLT2, stronger effect = lower value",0.954 and 0.925
same,normalized growth,"locus YHR079C, strain IRE1 (second series), stronger effect = lower value",0.93
same,normalized growth,"locus YHR079C, strain IRE1, stronger effect = lower value",0.909
same,normalized growth,"locus YHR094C, strain hxt1, stronger effect = lower value",0.917 (active)
same,normalized growth,"locus YHR129C, strain ARP1, stronger effect = lower value",0.953
same,normalized growth,"locus YHR142W, strain chs7, stronger effect = lower value",0.907
same,normalized growth,"locus YHR200W, strain rpn10, stronger effect = lower value",0.883 (active)
same,normalized growth,"locus YIL066C, strain RNR3, stronger effect = lower value",0.919
same,normalized growth,"locus YIL073C, strain SPO22, stronger effect = lower value",0.899
same,normalized growth,"locus YIL125W, strain kgd1, stronger effect = lower value",0.934
same,normalized growth,"locus YIR030C, strain dcg1, stronger effect = lower value",0.929
same,normalized growth,"locus YJL092W, strain hpr5, stronger effect = lower value",0.973
same,normalized growth,"locus YJL095W, strain BCK1 (second series), stronger effect = lower value",0.974
same,normalized growth,"locus YJL095W, strain BCK1, stronger effect = lower value",0.95 and 0.932
same,normalized growth,"locus YJL115W, strain asf1, stronger effect = lower value",0.983
same,normalized growth,"locus YJL129C, strain trk1, stronger effect = lower value",0.926
same,normalized growth,"locus YJL134W, strain LCB3, stronger effect = lower value",0.951
same,normalized growth,"locus YJL154C, strain vps35, stronger effect = lower value",0.983
same,normalized growth,"locus YJL164C, strain tpk1, stronger effect = lower value",0.932
same,normalized growth,"locus YJL166W, strain qcr8, stronger effect = lower value",0.945
same,normalized growth,"locus YJL168C, strain set2, stronger effect = lower value",0.929 (active)
same,normalized growth,"locus YJL187C, strain SWE1 (second series), stronger effect = lower value",0.958
